# Assay results published in ChEMBL document CHEMBL3988442, “University of Dundee, Small-Polar-MMV Screening Library” (2021).
# About 1,000 (1.4%) of roughly 69,000 compounds showed an effect of 50% or more. What follows is part of a selection rich in strong results, with near analogues and random picks from the rest.
# System: Leishmania donovani
# Assay: Leishmania intramacrophage assay
# Type: functional, organism-based
# Parameters: scale not given: in the data most compounds retested in dose-response had high values
structure (smiles),measurement,setting,value
Cc1cc(Nc2ccccn2)nc(C2CCCN(CCO)C2)n1.O=CO (centres undefined),Percent Effect,"30.3 µM, […]",32.66%
O=C(COCCOc1ccccc1)NC1CCN(c2ncccn2)CC1,Percent Effect,"30.3 µM, […]",21.86%
CCOC(=O)C1(Cc2ccccc2-c2ccccc2OC)CCNCC1.Cl,Percent Effect,"30.3 µM, […]",51.68%
Cc1cc(C(=O)N2CCCC2c2nnc3n2CCCCC3)on1 (centres undefined),Percent Effect,"30.3 µM, […]",34.8%
CC[C@@H]1N(Cc2ccoc2)CCC[C@]12CCC(=O)N2CCOC.O=C(O)C(F)(F)F,Percent Effect,"30.3 µM, […]",-8.415%
Cc1nc2c(NCC(C)N(C)c3ccccc3)ncnc2o1 (centres undefined),Percent Effect,"30.3 µM, […]",33.01%
c1ccc(Oc2ccc(OC34CCCN(CC3)C4)cc2)cc1 (centres undefined),Percent Effect,"30.3 µM, […]",89.06%
Cl.NCC(=O)N1CCC(c2ccnc(Nc3cc(C(F)(F)F)ccn3)n2)C1 (centres undefined),Percent Effect,"30.3 µM, […]",77.96%
O=C(O)C(F)(F)F.c1ncn(Cc2cnc3n2CCN(Cc2ccsc2)CC3)n1,Percent Effect,"30 µM, 30.03 µM",-12.88%
Cc1cccc(NC(=O)CNC(=O)c2ccccc2F)c1,Percent Effect,"30.3 µM, […]",-11.93%
Cc1noc([C@@H]2C[C@H]3CN(C(=O)C4CCN(C)CC4)C[C@H]3O2)n1.O=C(O)C(F)(F)F,Percent Effect,"30.3 µM, […]",33.07%
O=C1CC2(CCN(Cc3ccc4cccc(O)c4n3)CC2)CN1,Percent Effect,"30.3 µM, […]",0.5464%
O=c1[nH]ncc(NCCOc2ccc3c(c2)OCO3)c1Cl,Percent Effect,"30.3 µM, […]",33.23%
Cc1ccc(-n2cnc(Cl)c2CO)cc1,Percent Effect,"30.3 µM, […]",12.87%
N#Cc1c(Cl)nsc1NCC1(c2ccccc2)CCC1,Percent Effect,"30.3 µM, […]",91.2%
CCN1CCN(S(=O)(=O)c2cc(Cl)c(Cl)cc2C)CC1,Percent Effect,"30 µM, 30.03 µM",23.98%
COC(=O)NCC(=O)N(C)CC1Cc2ccccc2CN1C (centres undefined),Percent Effect,"30.3 µM, […]",52.66%
Cc1nc(CNCc2cccc(OC34CCCN(CC3)C4)c2)n[nH]1 (centres undefined),Percent Effect,"30.3 µM, […]",36.42%
Cc1nc(S(=O)(=O)CCn2cccn2)n(C2CCCCC2)c1C,Percent Effect,"30.3 µM, […]",21.76%
CCC(C)Oc1ccc(CNCCNC(C)=O)cc1Cl (centres undefined),Percent Effect,"30.3 µM, […]",40.54%
COc1cccc(CCC(=O)N2CCC[C@@H](N)[C@@H]2c2ccccc2F)c1.Cl,Percent Effect,"30.3 µM, […]",36.93%
Cc1nc(CN2CCO[C@H]3CN(C(=O)c4cccn4C)C[C@H]32)cs1,Percent Effect,"30.3 µM, […]",20.02%
COc1cccc(C(O)CN2CCN(C(=O)CCC(C)C)CC2)c1 (centres undefined),Percent Effect,"30.3 µM, […]",-26.89%
Cc1ccc2c(ccn2CCC(=O)NC[C@@H]2CCCN3CCCC[C@H]23)c1,Percent Effect,"30 µM, 30.03 µM",28.72%
Cc1noc(C)c1CN(C)Cn1c(=O)n(C)c2ccccc21,Percent Effect,"30.3 µM, […]",5.674%
Cc1noc(CN(C)C(=O)c2n[nH]c(N)c2-c2ccccc2)n1,Percent Effect,"30.3 µM, […]",-0.6486%
O=C(c1ccc(O)c(Cl)c1)N1C[C@@H](CN2CCCCCC2)[C@@H](CO)C1,Percent Effect,"30.3 µM, […]",-29.45%
Cc1nnc([C@@]23CCO[C@@H]2CCN(S(=O)(=O)c2ccccc2)C3)o1,Percent Effect,"30.3 µM, […]",56.06%
Cc1ccc(Br)cc1NC(=O)NC1CCC2(C1)OCCO2 (centres undefined),Percent Effect,"30.3 µM, […]",23.67%
COc1cccc(CN2CCCC3(CCN(C(=O)N4CCCC4)C3)C2)c1.O=C(O)C(F)(F)F (centres undefined),Percent Effect,"30.3 µM, […]",1.476%
CO[C@H]1CN(C(=O)c2ccc(-c3ccccc3)[nH]2)CC[C@H]1N,Percent Effect,"30.3 µM, […]",45.29%
O=C(Nc1cccc(N2CCN(CC3CC3)CC2)c1)N1CCCC1,Percent Effect,"30.3 µM, […]",55.96%
O=C1CCCN1CCCN1CCCCC1Cn1cncn1 (centres undefined),Percent Effect,"30.3 µM, […]",26.96%
O=C(Cc1ccccc1)NC[C@H]1Cn2ccnc2CO1,Percent Effect,"30.3 µM, […]",5.132%
Cc1nccn1CCN(C)c1nc(-c2cccnc2)nc2c1CCNC2,Percent Effect,"30.3 µM, […]",20.05%
NCCc1nc(N(Cc2cncs2)C2CC2)c2ccccc2n1,Percent Effect,"30.3 µM, […]",-1.942%
CCS(=O)(=O)CC(=O)N1CCCC(c2noc(C(C)C)n2)C1 (centres undefined),Percent Effect,"30.3 µM, […]",10.94%
CCOCCN1CCN(CC(O)c2ccc(C)c(C)c2)CC1 (centres undefined),Percent Effect,"30.3 µM, […]",32.27%
Cc1nn(C)c(C)c1C1CCCN1C(=O)c1ccc2nnc(C)n2c1 (centres undefined),Percent Effect,30 µM,22.91%
CCC(CO)N(Cc1ccco1)C(=O)c1ccccc1SC (centres undefined),Percent Effect,"30.3 µM, […]",54.97%
CCC(CO)N(Cc1ccco1)C(=O)c1ccccc1NC (centres undefined),Percent Effect,"30.3 µM, […]",33.8%
CCC(CO)N(Cc1ccco1)C(=O)c1cccc(C)c1O (centres undefined),Percent Effect,"30.3 µM, […]",10.11%
FC(F)CN1CCC(NCCc2ccc(-n3cccn3)cc2)CC1,Percent Effect,"30.3 µM, […]",23.28%
CC(C)COCCNC1CCN(c2ccccn2)CC1,Percent Effect,"30.3 µM, […]",16.23%
COc1ccc(C(C)CCNC2CCN(c3ccccn3)CC2)cc1 (centres undefined),Percent Effect,"30.3 µM, […]",60.53%
c1ccc(N2CCC(NCCc3ccc(-n4cccn4)cc3)CC2)nc1,Percent Effect,"30.3 µM, […]",62.72%
c1cnn(-c2ccc(CCNC3CCN(C4CC4)C3)cc2)c1 (centres undefined),Percent Effect,"30.3 µM, […]",-4.355%
CC(CNC1CCN(c2ccccn2)CC1)Oc1ccc(F)cc1 (centres undefined),Percent Effect,"30.3 µM, […]",19.84%
O=C(O)C(F)(F)F.O=C(c1n[nH]c2c1CCN(Cc1nccs1)C2)N1CCCC1,Percent Effect,"30 µM, 30.03 µM",10.02%
COc1cccc(-n2cc(CN(C)Cc3ccnc(C(C)C)n3)cn2)c1,Percent Effect,"30.3 µM, […]",11.44%
CCOCC1CN(C(=O)Cc2ccccn2)Cc2cn(C)nc21 (centres undefined),Percent Effect,"30.3 µM, […]",5.026%
O=C(c1ccco1)N1CCOCC2(C1)CN(c1ccoc1)C(=O)CO2 (centres undefined),Percent Effect,"30.3 µM, […]",15.48%
CCn1cnnc1CCNC(=O)C1COc2ccc(OC)cc2C1 (centres undefined),Percent Effect,"30.3 µM, […]",15.43%
COc1nn(C)c2c1CCCN(C(=O)c1cccc3cccnc13)C2.O=C(O)C(F)(F)F,Percent Effect,"30.3 µM, […]",75.35%
COc1nn(C)c2c1CCCN(C(=O)c1cccc(C)n1)C2.O=C(O)C(F)(F)F,Percent Effect,"30.3 µM, […]",4.327%
COc1nn(C)c2c1CCCN(C(=O)c1ccc3ccccc3n1)C2.O=C(O)C(F)(F)F,Percent Effect,"30.3 µM, […]",-11.56%
Cc1nc2ccccc2c(=O)n1CCC(=O)N1CCCCCC1,Percent Effect,30 µM,21.32%
COCCNC(=O)CN1CC=C(n2c(C)nc(=O)c3ccccc32)CC1,Percent Effect,"30.3 µM, […]",40.79%
Cc1nnc2n1CCN(CC(=O)NC(C)c1cccc3ccccc13)C2 (centres undefined),Percent Effect,"30.3 µM, […]",-27.74%
Cc1nc(=O)c2ccccc2n1C1=CCN(CC(=O)NC(C)C)CC1,Percent Effect,"30.3 µM, […]",64.5%
Cc1nc2ccccc2c(=O)n1CCC(=O)N1CCCC1,Percent Effect,30 µM,19.05%
Cc1nc(=O)c2ccccc2n1C1=CCN(CC(=O)N2CCCC2)CC1,Percent Effect,"30.3 µM, […]",66.01%
CSCCNC(=O)c1ccc(OC2CCN(CC(C)(C)C)CC2)c(Cl)c1,Percent Effect,"30 µM, 30.03 µM",17.7%
COCc1n[nH]c2c1CN(Cc1ccccn1)C2.O=C(O)C(F)(F)F,Percent Effect,"30.3 µM, […]",2.635%
